Experimental data reported in PubChem BioAssay AID1220 (Sanford-Burnham Center for Chemical Genomics, 2008).
Out of some 190,000 compounds screened, about 1,300 (0.68%) were called active. The list comes from a sample in which actives are over-represented; it also holds similar structures and randomly drawn compounds. Unmarked numbers belong to inactive results. Cut-off read from the data, not from the text of the source: active = inhibition above about 50%; inactive = the rest.

These compounds were tested against Mannose-6-phosphate isomerase (Homo sapiens) (UniProt P34949) (assay: human PMI inhibitors, high substrate, primary screen, biochemical, fluorescence intensity, high mannose 6-phosphate (AID 1220)). Settings: recombinant PMI enzyme, coupled fluorescence intensity; at 20 µM; active compounds read high.
Mannose-6-phosphate isomerase (Homo sapiens), sequence (P34949 whole entry, looked up): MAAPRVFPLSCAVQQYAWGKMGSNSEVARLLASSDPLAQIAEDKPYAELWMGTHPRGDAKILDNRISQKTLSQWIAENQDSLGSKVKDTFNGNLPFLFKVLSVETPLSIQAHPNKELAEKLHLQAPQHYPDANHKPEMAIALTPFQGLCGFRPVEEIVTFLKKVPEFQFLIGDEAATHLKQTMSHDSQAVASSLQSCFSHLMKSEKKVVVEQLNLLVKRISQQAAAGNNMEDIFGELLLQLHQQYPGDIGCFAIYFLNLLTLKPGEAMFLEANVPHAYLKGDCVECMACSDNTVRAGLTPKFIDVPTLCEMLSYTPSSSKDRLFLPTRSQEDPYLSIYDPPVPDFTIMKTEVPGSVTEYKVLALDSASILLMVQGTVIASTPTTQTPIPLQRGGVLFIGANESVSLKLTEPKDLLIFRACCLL
Work on `S=C(Nc1ccc2nccnc2c1)N1CCCC1` yielded an inhibition of 35.6%. `COc1ccc(C(NC(C)=O)c2c(O)ccc3ccccc23)cc1OC` (configuration not stated) showed an inhibition of 8.9%. In the case of `CCOC(=O)N1CCC(NC(=O)c2ccc3c(c2)N(C)CCS3)CC1`, the inhibition is reported as 55.2% (active). Work on `COc1ccc(NCc2nnc(SCC(=O)Nc3ccc(OC)cc3)n2C)cc1` yielded an inhibition of -0.9%. In the case of `CCOc1cc(-c2cc(N)n[nH]2)cc(OCC)c1OCC`, the inhibition is reported as 61.2% (active). With `COc1cc(OC)c([N+](=O)[O-])cc1/C=N/NC(=O)c1ccncc1` the inhibition was 58.7% (active). `C(=N\Nc1nc(N2CCOCC2)nc(N2CCOCC2)n1)/c1ccncc1` gave an inhibition of -1%. `S=c1[nH]ncc2ccccc12` showed an inhibition of -67.9%. In the case of `Cc1ccn2cc(C(=O)Nc3nnc(C)s3)nc2c1`, the inhibition is reported as 51.4% (active). With `Cc1ccc(-c2cn3c(n2)SCC3)cc1` the inhibition was 1%. With `CC1(C)CC(=O)C2=C(C1)OC(N)=C(C#N)C2c1ccccc1[N+](=O)[O-]` (configuration not stated) the inhibition was 47.5%. `Cc1ccc(NCc2ccccc2)cc1` showed an inhibition of 9.2%. Compound `Cc1cc(NC(=O)c2ccccc2F)n(-c2nc3ccccc3[nH]2)n1` has an inhibition of -1.3%. `COc1ccc(N2CSC3=C(C#N)C(c4ccc(OC)c(OC)c4)CC(=O)N3C2)c(OC)c1` (configuration not stated) gave an inhibition of -8.6%. `CN1c2cccc3cccc(c23)N(C)C1c1cccs1` was tested, and the inhibition was 58.6% (active). Compound `Cc1cccc(NCN2C(=O)C3C4C=CC(C4)C3C2=O)c1` (configuration not stated) has an inhibition of 3.7%. `CC(=O)NC(CC(=O)NC12CC3CC(CC(C3)C1)C2)c1ccccc1` (configuration not stated) was tested, and the inhibition was 1.3%. `C=CCn1c(NC(=O)c2ccc(Br)o2)c(S(=O)(=O)c2ccccc2)c2nc3ccccc3nc21` was tested, and the inhibition was 50.8% (active). `Cc1cc(N2CCOCC2)nc2ccc(NC(=S)N3CCN(Cc4ccccc4)CC3)cc12` was tested, and the inhibition was 35.3%. `COc1cc(-c2ccc(NC(=O)CN3CCC(C)CC3)c(OC)c2)ccc1NC(=O)CN1CCC(C)CC1` showed an inhibition of 21%. With `COC(=O)COc1c(Cl)cc(Cl)c2ccc(C)nc12` the inhibition was 10.1%. In the case of `COc1cc(C2C(C#N)=C(C)NC3=C2C(=O)CC(C)(C)C3)cc(OC)c1O` (configuration not stated), the inhibition is reported as 66.5% (active). `COc1ccc(NC(=O)CN2CCN(CC(=O)Nc3ccc4c(c3)OCO4)CC2)cc1` showed an inhibition of 0.8%. For `CN(C)c1ccc(N=Cc2ccco2)cc1`, the inhibition was 63.2% (active). Work on `COc1cc2c(cc1/C=C/C(=O)O)OC(C)C2` (configuration not stated) yielded an inhibition of 13.7%. `COc1ccc(S(=O)(=O)N2CCOC2CNC(=O)C(=O)NCCc2ccc(OC)c(OC)c2)cc1` (configuration not stated) showed an inhibition of -0.2%. Compound `CCOc1ccc(NC(=O)NC2CCOC(C)(C)C2)cc1` (configuration not stated) has an inhibition of 11.5%. For `CC1(c2ccccc2)CC2CC(c3ccccc3)N1O2` (configuration not stated), the inhibition was -7.9%. With `O=C1CCC2=C(CCCC2=O)N1` the inhibition was 0.9%. Work on `O=C(NCc1ccco1)Nc1ccccc1Cl` yielded an inhibition of 5.5%. `CCOc1ccc(C(C)NC(=O)CCC(=O)O)cc1` (configuration not stated) gave an inhibition of 1.9%. Compound `C#CCNC(=O)C1CCN(c2ccc(S(=O)(=O)N3CCOCC3)cc2Cl)CC1` has an inhibition of -1.4%. `CCOc1cc([C@@H]2C[C@H]3CN(c4ccccc4)C(=O)[C@]34CCCN24)ccc1OC` was tested, and the inhibition was 57.1% (active). Compound `CCOC(=O)c1ccc(CC(=O)c2ccc(O)cc2O)o1` has an inhibition of -31.2%. Compound `CCn1c(N)nc2c1c(=O)n(C)c(=O)n2C` has an inhibition of -1.8%. Compound `CC(=O)Nc1ccc(C2(O)COc3ccccc3O2)cc1` (configuration not stated) has an inhibition of -2%. Compound `C[C@@H]1NC(=O)[C@H](CCCN=C(N)N)NC(=O)c2cc([N+](=O)[O-])cc(I)c2OCC[C@@H](C(N)=O)NC1=O` has an inhibition of -20.7%. `O=[N+]([O-])c1ccc(O)c(/C=N/Nc2ccccn2)c1` gave an inhibition of -20.1%. `CC(C)(C)c1csc(NC(=O)Nc2ccccc2)n1` showed an inhibition of 7.8%. `NS(=O)(=O)c1ccc(C(=O)O)cc1` gave an inhibition of -8%. `CC(C)CSc1n[nH]c(=S)s1` showed an inhibition of -41%. With `COc1cc(N2CCCC2)ccc1[N+](=O)[O-]` the inhibition was 19.4%. `Cc1ccc(N=Cc2cc3c(cc2O)OC(N)=C(C#N)C3c2ccccc2)cc1` (configuration not stated) showed an inhibition of 10.5%. In the case of `CCCCN1C(=O)/C(=C/C=C2\SCCN2C)SC1=S`, the inhibition is reported as 53.5% (active). `CCCc1nc(N)c(C#N)c(-c2cccnc2)c1CC` gave an inhibition of 9.6%. In the case of `O=C(Oc1ccc(NC2=C(Cl)C(=O)c3ccccc3C2=O)cc1)c1ccc([N+](=O)[O-])cc1`, the inhibition is reported as 32.9%. For `CCCC(O)(c1ccc(Cl)cc1)C(CN1CCOCC1)c1ccccc1` (configuration not stated), the inhibition was 5.2%. `Cc1ccc(C)n1-c1ccccc1N` was tested, and the inhibition was 57.3% (active). `CCN(CC)P(=O)(Nc1ccccc1Br)c1ccc(N(C)C)cc1NC(=O)c1ccco1` (configuration not stated) was tested, and the inhibition was 16.4%. In the case of `COc1cc(-c2n[nH]c(=S)n2-c2cc(C(F)(F)F)ccc2Cl)cc(OC)c1OC`, the inhibition is reported as 8.8%. Work on `CCN1C(=O)c2cccc3c(NC(=O)c4ccc(S(=O)(=O)N(C)C)cc4)ccc1c23` yielded an inhibition of 13.6%. `CCCCn1c(NC(=O)c2ccc(Br)o2)c(S(=O)(=O)c2ccccc2)c2nc3ccccc3nc21` gave an inhibition of 5.9%. Compound `Cc1c(Cl)cccc1NC(=O)Cn1cc(C(F)(F)F)cc(Cl)c1=O` has an inhibition of -5.8%. `Cc1ccc(CN(Cc2ccco2)C(=S)Nc2ccccc2C)cc1` showed an inhibition of 8.6%. Compound `Cc1cc(S(=O)(=O)Nc2ccc(F)cc2)c(C)s1` has an inhibition of 5%. `Fc1ccccc1N1CCN(c2nnnn2-c2ccccc2)CC1` gave an inhibition of -2.8%. With `CCc1cc(=O)oc2cc(C)c3c(C)coc3c12` the inhibition was 4.2%. `Nc1cc(Cl)ccc1N1CCCC1` showed an inhibition of 36.3%. Work on `O=C(NCCCn1ccnc1)C(Cc1ccc([N+](=O)[O-])cc1)N1C(=O)c2ccccc2C1=O` (configuration not stated) yielded an inhibition of -5.8%. For `COc1cc(/C=C(\C#N)c2nc3ccc(C)cc3[nH]2)cc([N+](=O)[O-])c1O`, the inhibition was 64.5% (active). Work on `Cc1c2cnn(-c3ccccc3)c(=O)c2c(C)n1CCCC(=O)N1CCN(c2ncccn2)CC1` yielded an inhibition of -2.5%. Work on `CCOC(=O)c1c(NC(=O)CN2CCCc3ccccc32)sc(C)c1CC` yielded an inhibition of 7.2%.
